# Myeloid diff MLP – induction of myeloid progenitor differentiation, primary screen, cell-based, flow cytometry, MLPCN library. calls only at 10 µM. ER-HoxA9 myeloid progenitors, lysozyme-GFP differentiation. AID 624256, 2012. 360,000 tested, 1% active;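 active = normalized GFP-positive differentiation at or above the plate's own cutoff, the solvent-only control mean plus 3 SD; inconclusive = no clear call, values can overlap the other calls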;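 note: cells exposed to compound for four days before flow analysis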
# NR3A LBD binder – binders of NR3A ligand-binding domain, primary screen, biophysical, differential scanning fluorimetry, uHTS; Glutamate receptor ionotropic, NMDA 3A (GRIN3A) ligand-binding domain; 340,000 tested, 2.5% active; NR3A LBD differential scanning fluorimetry, Tm shift; 0% = protein alone, 100% = glycine-bound protein; Tm shift relative to glycine control, % at 25 µM; AID 1259313, 2017;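 active = melting temperature shift of at least 10% of the positive control shift, at one fixed dose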
# rCAG RNA binder – binders of r(CAG) RNA repeats, primary screen, biochemical, fluorescence | r(CAG) RNA repeat, TO-PRO-1 dye displacement fluorescence | inhibition, % at 3 µM | 370,000 tested, 1.3% active | AID 651821, 2012;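 active = inhibition above the plate cutoff, the mean of all test compounds on that plate plus 3 SD, cut at about 35% in these data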;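 note: 0% = DMSO alone and 100% = 100 µM mitoxantrone as full dye displacement; higher means more dye released from RNA so lower well fluorescence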
# MPTP block – mitochondrial permeability transition pore inhibitors, primary screen, biochemical, isolated mouse mitochondria, absorbance; 360,000 tested, 1.4% active; Ca2+ swelling absorbance, 30 min; inhibition, % at 10 µM;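 active = inhibition of 50% or more, scaled per plate between neutral and stimulator controls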;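 note: 0% = DMSO wells given calcium and 100% = 1 mM EGTA wells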
# FAS TE block – FAS thioesterase domain inhibitors, primary screen, biochemical, fluorescence intensity, uHTS | recombinant FAS-TE, OMFH fluorogenic substrate, fluorescence endpoint | inhibition, % at 15 µM | 360,000 tested, 0.67% active | AID 602261, 2012;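 active = compounds whose normalised, plate-corrected inhibition of enzyme fluorescence in the single-dose primary screen is 50% or more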;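 note: 0% = DMSO with enzyme and 100% = substrate without enzyme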
# Target sequence (P49327 whole entry, looked up, the tested form may be a part): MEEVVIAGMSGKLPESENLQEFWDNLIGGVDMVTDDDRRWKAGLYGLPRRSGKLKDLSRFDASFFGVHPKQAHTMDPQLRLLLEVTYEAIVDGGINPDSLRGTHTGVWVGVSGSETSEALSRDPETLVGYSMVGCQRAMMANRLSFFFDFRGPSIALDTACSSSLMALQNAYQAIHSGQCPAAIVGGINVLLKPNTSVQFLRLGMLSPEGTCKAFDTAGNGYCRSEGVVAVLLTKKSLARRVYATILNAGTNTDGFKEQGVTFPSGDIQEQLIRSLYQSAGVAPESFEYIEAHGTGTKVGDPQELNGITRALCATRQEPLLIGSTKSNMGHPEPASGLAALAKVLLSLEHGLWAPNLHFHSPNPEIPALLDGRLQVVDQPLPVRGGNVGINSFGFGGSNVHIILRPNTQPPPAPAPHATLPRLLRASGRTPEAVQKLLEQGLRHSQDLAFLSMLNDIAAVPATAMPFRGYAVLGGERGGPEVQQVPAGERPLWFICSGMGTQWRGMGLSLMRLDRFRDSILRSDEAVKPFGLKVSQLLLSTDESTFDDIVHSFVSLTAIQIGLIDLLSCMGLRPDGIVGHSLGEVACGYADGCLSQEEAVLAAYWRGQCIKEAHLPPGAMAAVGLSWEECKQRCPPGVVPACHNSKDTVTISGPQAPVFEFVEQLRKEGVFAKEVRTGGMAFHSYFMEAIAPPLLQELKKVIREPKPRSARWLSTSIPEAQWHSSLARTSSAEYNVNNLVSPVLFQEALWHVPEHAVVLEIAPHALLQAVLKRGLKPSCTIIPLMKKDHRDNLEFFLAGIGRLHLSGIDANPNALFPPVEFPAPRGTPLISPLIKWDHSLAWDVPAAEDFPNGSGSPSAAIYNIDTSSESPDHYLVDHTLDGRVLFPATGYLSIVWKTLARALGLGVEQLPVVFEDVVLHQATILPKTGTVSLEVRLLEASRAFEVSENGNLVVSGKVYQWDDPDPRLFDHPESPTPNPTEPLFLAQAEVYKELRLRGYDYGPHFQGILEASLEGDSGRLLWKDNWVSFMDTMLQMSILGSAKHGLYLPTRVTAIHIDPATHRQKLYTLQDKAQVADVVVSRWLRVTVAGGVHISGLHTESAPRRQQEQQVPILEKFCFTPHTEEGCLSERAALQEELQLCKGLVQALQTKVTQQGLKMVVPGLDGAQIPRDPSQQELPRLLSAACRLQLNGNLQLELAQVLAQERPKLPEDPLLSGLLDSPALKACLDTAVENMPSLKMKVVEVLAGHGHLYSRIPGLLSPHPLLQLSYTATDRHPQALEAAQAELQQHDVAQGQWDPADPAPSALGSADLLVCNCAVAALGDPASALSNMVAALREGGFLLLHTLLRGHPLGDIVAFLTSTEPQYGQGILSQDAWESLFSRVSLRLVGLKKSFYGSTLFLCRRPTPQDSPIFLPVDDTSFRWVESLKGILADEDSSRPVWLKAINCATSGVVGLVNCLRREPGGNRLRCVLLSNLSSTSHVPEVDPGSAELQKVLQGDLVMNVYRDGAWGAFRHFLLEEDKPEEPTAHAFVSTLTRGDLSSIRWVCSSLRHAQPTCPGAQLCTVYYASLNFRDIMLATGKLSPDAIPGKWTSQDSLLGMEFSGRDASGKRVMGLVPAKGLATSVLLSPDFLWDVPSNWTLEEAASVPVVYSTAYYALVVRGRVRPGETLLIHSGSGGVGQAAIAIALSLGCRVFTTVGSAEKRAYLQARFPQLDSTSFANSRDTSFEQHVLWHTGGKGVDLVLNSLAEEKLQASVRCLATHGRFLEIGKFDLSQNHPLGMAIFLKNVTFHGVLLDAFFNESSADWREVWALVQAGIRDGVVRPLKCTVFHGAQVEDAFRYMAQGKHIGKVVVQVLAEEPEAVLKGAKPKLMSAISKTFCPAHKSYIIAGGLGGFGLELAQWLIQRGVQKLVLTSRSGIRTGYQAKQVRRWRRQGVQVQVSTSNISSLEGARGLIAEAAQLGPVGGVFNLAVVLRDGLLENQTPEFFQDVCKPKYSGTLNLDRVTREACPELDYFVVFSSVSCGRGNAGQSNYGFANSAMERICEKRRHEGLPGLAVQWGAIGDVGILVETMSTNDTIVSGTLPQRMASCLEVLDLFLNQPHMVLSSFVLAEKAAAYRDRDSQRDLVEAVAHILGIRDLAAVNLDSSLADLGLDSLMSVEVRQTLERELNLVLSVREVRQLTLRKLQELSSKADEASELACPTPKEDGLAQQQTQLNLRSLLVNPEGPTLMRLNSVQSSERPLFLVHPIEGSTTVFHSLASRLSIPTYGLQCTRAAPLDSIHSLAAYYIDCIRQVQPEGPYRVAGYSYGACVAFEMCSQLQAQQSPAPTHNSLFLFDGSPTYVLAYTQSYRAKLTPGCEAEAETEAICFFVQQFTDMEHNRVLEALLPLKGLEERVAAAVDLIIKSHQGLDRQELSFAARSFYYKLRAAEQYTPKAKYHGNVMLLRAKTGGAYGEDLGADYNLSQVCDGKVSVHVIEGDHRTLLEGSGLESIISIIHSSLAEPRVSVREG
# Rh123 counter – fluorescence retest of MPTP screen hits in isolated mitochondria, single concentration. shares compounds with MPTP block. 5,000 tested, 78% active. membrane potential, Rhodamine 123 fluorescence. inhibition, % at 10 µM. AID 624504, 2012; in the data active = inhibition above about 22%;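 note: 0% = DMSO vehicle and 100% = positive control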
# MPTP swell DR – mitochondrial permeability transition pore inhibitors, dose response, biochemical, absorbance, uHTS hits | shares compounds with MPTP block | isolated mitochondria swelling | IC50, µM | 780 tested, 58% active | AID 651561, 2012; in the data active = IC50 below about 20 µM
# MPTP counter DR – fluorescent counter-screen in isolated mitochondria, dose response, counter-screen for MPTP inhibitor project, biochemical, fluorescence, uHTS hits | IC50, µM | 780 tested, 49% active | shares compounds with MPTP block | isolated mitochondria counterscreen, fluorescence read-out | AID 651564, 2012; in the data active = IC50 below about 80 µM
# * hit, by the source's call; i = inactive; ? = inconclusive; nt = no result shown; + = active, no number. The list is not random: actives were taken first. Their share in the collection is about 5.7%.
SMILES,Myeloid diff MLP,NR3A LBD binder,rCAG RNA binder,MPTP block,FAS TE block,Rh123 counter,others
C=CCc1ccccc1OCCn1ccnc1,i,-3,-2,-2,-7,nt,
CCc1ccc(-c2cc(C(=O)N3N=C(C(F)F)CC3(O)C(F)F)c3ccccc3n2)cc1 (centres undefined),i,22*,11,84*,37,83*,
CC(OCC(O)CNCC1COc2ccccc2O1)c1ccc(Cl)cc1 (centres undefined),i,2,-10,86*,2,-6,MPTP swell DR=15*;MPTP counter DR=58*
CCN(CC)S(=O)(=O)c1ccc(N2CCN(c3ccccc3OC)CC2)c(N)c1,i,0,7,108*,12,98*,
CCOC(=O)C1=C(C(=O)OCC)C2N(Cc3ccc(C(F)(F)F)cc3)c3ccccc3[C@@]23C[C@@H](C(=O)OC)N(S(=O)(=O)c2cccs2)C3=N1 (some centres undefined),nt,nt,8,nt,nt,nt,
Cc1ccc(C2C3=C(CC(C)(C)CC3=O)NC3=C2C(=O)c2ccccc23)cc1 (centres undefined),i,-5,4,39,15,nt,
CCc1ccc(Nc2cc(=O)n(C3CCCCC3)c(=O)[nH]2)cc1,i,-36,10,63*,0,107*,
Cc1ccc2[nH]c3c(N4CCN(Cc5ccccc5)CC4)ncnc3c2c1,i,-9,-1,85*,7,68*,
CC1CCN(CCNC(=O)c2ccc3c(=O)n(Cc4ccc(Cl)cc4)c(=S)[nH]c3c2)CC1,i,-6,nt,90*,5,-18,
CSC1=NSC2=NC(=O)/C(=C\c3coc4ccccc4c3=O)C(=N)N12,i,6,-213,95*,-75,90*,
COC(=O)CSc1nnc(-c2ccc(S(=O)(=O)N3CCC(C)CC3)cc2)o1,i,1,-4,2,-9,nt,
O=[N+]([O-])c1ccc(N=Nc2ccc(O)cc2O)cc1,i,0,11,84*,-3,80*,
CS(=O)(=O)Nc1nnc(CCc2ccccc2)s1,i,3,2,1,-2,nt,
Cc1ncoc1C(=O)NC1CCCc2c1cnn2-c1ccc(C(C)(C)C)cc1 (centres undefined),?,3,-5,79*,4,94*,
Cc1ccc2cc(CN(CCN(C)C)C(=O)Nc3ccc(Cl)cc3)c(=O)[nH]c2c1,i,11*,-4,92*,2,100*,
CN1OC[C@@H]2CN(C(=S)Nc3cc(C(F)(F)F)cc(C(F)(F)F)c3)[C@H](c3ccccc3Br)C[C@@H]21,nt,nt,-1,nt,nt,nt,
Brc1ccc(N2O[C@H]3C=C[C@@H]2C3)nc1,nt,nt,10,nt,nt,nt,
O=C(NCc1ccccc1)[C@@H]1CCCN1C(=O)[C@H]1CCCN1C(=O)c1ccccc1F,nt,nt,1,nt,nt,nt,
CC(C)(C)OC(=O)N1C[C@@]23C[C@H](c4cccc(F)c4)[C@@H](C[C@@H]2S1(=O)=O)O3,nt,nt,3,nt,nt,nt,
c1ccc2c(CN3CCOCC3)c3ccccc3c(CN3CCOCC3)c2c1,i,0,-1,0,7,nt,
CC(C)(C)OC(=O)N1CCC[C@@H]1C(=O)N1CCC[C@@H]1C(=O)NCc1ccccc1,nt,nt,0,nt,nt,nt,
Cn1nc(-c2ccccc2)cc1NC(=O)Nc1ccc(C(C)(C)C)cc1,i,17*,8,70*,12,74*,
Cc1ccccc1Nc1nc(NCc2ccco2)c2ccccc2n1,i,-4,5,41,8,nt,
COc1ccccc1NC(=O)Cc1csc(NC(=S)Nc2ccccc2)n1,i,11*,21,79*,18,71*,
CC(C)c1c(C(=O)N/N=C/c2ccoc2)nnn1-c1nonc1N,?,-20,0,2,-3,nt,
SMILES,Myeloid diff MLP,NR3A LBD binder,rCAG RNA binder,MPTP block,FAS TE block,Rh123 counter,others
CNC(=S)N/N=C/c1cccc(OCc2ccccc2F)c1,i,-17,5,70*,27,28*,
Fc1ccc(-c2nn(-c3ccccc3)cc2CNCc2ccccc2)cc1,i,-8,1,91*,18,-10,MPTP swell DR=4.7*;MPTP counter DR=43*
COc1ccc(/C=C/S(=O)(=O)NCC(C)C)c(CNC(=O)OC(C)(C)C)c1,nt,nt,2,nt,nt,nt,
O=C(Nc1csc([N+](=O)[O-])c1)Nc1ccccc1Cl,i,39*,10,89*,7,80*,
C[C@@H]1COc2cc(N3CCOCC3)ccc2S(=O)(=O)N1,nt,nt,1,nt,nt,nt,
CC(C)COC(=O)NCCOC(=O)Nc1cccc(Cl)c1,i,-1,-7,102*,2,100*,
O=c1cc(C(F)(F)F)[nH]c2c(C(F)(F)F)cccc12,i,-5,nt,64*,-6,98*,
CCc1ccc(NC(=O)[C@H](Cc2c[nH]c3ccccc23)NC(=O)[C@@H]2Cc3ccccc3CN2)cc1,i,-2,2,72*,12,-16,MPTP swell DR=7.6*;MPTP counter DR=>80
O=[N+]([O-])c1ccc(N=NN(CCO)CCO)cc1,i,2,-3,0,-6,nt,
CC1CCCC(NC(=S)Nc2cccc(S(=O)(=O)N(C)C)c2)C1C (centres undefined),?,-1,5,73*,16,92*,
Cc1ccc(S(=O)(=O)N2C[C@H]3C(=O)C[C@@H](c4ccccc4)N(S(C)(=O)=O)[C@H]3C[C@H]2c2ccccc2)cc1,i,nt,8,0,17,nt,
Cc1ccc(C=Nc2ccccc2C#N)s1,i,0,2,-2,-5,nt,
Cc1cc(=S)[nH]c2c(C)cccc12,i,-1,-1,1,-8,nt,
COc1cccc(C(C)NC(=O)Nc2ccccc2Cl)c1 (centres undefined),i,2,2,10,3,nt,
CS(=O)(=O)Nc1ccccc1C(=O)Nc1cc(Cl)cc(Cl)c1,i,9,13,97*,0,83*,
CC(C)(C)n1ncc2c(=O)n(Cc3cccc(Cn4cnc5c(cnn5C(C)(C)C)c4=O)c3F)cnc21,?,1,1,95*,55*,87*,
CCCCCCC(=O)NC1CCCCN(Cc2ccc(C)cc2)C1=O (centres undefined),nt,nt,-1,nt,nt,nt,
COc1ccccc1NS(=O)(=O)c1cc(NC(=O)c2ccc(Cl)nc2)ccc1Cl,i,16*,17,56*,23,72*,

# Screening data from PubChem BioAssay.
